Gal4-VP16 FLuc = Gal4-VP16 reporter inhibition counter-screen | Drosophila S2 Gal4-VP16 UAS-luciferase, luminescence, 20 h | Potency, µM (top dose mostly 53.6 µM), for inactives: top-dose activity, negative = inhibition, most hits filed as inhibitors | actives 3.5% (n = 310,000) | AID 2546;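 further: Gal4-VP16 expression switched on by copper sulfate through the metallothionein promoter; nearly all actives have a fitted effect of over 50% in size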
KinaseGlo FLuc = blocks Kinase-Glo luciferase, a counter-screen artifact; Q27757; Kinase-Glo luciferase, ATP luminescence, 8 min; Potency, µM (series often up to 38.3 µM), without a hit: at the highest dose activity change, negative = inhibition, most hits filed as inhibitors; actives 0.28% (n = 200,000); further: nearly all actives have a fitted effect of over 60% in size
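Substrate mix (final 50 mM imidazole pH 7.2, 50 mM KCl, 7 mM MgCl2, 10 uM ATP, 0.01% Tween 20, 0.05% BSA) plus pin-tool compound, then Kinase-Glo detection mix; 8 min ambient, luminescence read.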
RORg inh = blocks mouse ROR gamma transcriptional activity; P51450; Drosophila S2 Gal4-RORgamma UAS-luciferase reporter, 20 h; Potency, µM (doses to about 53.6 µM), inactives show at the top dose activity change, negative = inhibition, most hits filed as inhibitors; actives 5.4% (n = 310,000); AID 2551; further: nearly all actives have a fitted effect of over 60% in size
Target sequence (P51450 whole entry, looked up, the tested form may be a part): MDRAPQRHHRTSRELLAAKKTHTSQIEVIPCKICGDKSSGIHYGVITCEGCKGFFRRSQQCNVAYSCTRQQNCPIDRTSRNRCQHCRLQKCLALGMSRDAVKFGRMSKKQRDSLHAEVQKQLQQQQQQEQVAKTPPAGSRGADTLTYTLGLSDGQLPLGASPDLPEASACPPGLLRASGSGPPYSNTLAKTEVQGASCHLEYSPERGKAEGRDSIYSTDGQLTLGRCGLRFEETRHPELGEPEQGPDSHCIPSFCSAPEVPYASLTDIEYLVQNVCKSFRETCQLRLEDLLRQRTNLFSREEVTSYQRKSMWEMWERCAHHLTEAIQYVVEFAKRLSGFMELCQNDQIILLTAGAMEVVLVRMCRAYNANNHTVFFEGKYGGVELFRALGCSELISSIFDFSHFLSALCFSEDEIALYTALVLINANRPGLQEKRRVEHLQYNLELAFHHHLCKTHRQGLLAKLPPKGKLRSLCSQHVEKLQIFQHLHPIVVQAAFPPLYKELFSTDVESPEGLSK
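Using a luciferase readout, inhibitors were identified by reduced reporter activity in Drosophila cells coexpressing a copper-inducible Gal4–ROR gamma fusion and UAS-driven Photinus luciferase, incubated 20 hr after 700 uM copper sulfate.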
Starred values were filed as active, the others as inactive; ? = inconclusive; . = no result shown; [ ] = dose if it differs, or a comment. The list is not random: actives were taken first. Their share in the collection is about 6.2%. The call rests on the fitted dose curve; in most records, active means well fitted curve in the direction sought with a large enough effect; inconclusive means small, poorly fitted or top-dose-only effect, or another doubt; inactive means no such curve, though single readings can be large; an effect the other way counts as inactive or inconclusive. On the % scale 0 is the no-effect control and ±100 the full control effect; potency means the concentration at half of the fitted maximal effect.

SMILES	Gal4-VP16 FLuc	KinaseGlo FLuc	RORg inh
c1ccc(N/N=C(\Cc2ncc[nH]2)c2ccccc2)cc1	-8.7%	-0.9%	?
COc1ccc2[nH]c(C(=O)Nc3ccc(F)cc3Br)cc2c1	4.9%	.	1.5%
COc1ccc(OC)c(NC(=S)NCc2cccs2)c1	?	-1.5%	14.1µM*
CCOC(=O)N1CCC(=NNc2ncc(C(F)(F)F)cc2Cl)CC1	?	-1.4%	7.08µM*
O=C(NC(=S)NC1CCS(=O)(=O)C1)c1ccccc1 (stereo not given)	-9.0%	.	17.4%
CCCn1c(-c2ccc(F)cc2)nc2c(NCC3CCN(C)CC3)nc(C)nc21	-6.1%	-2.3%	-20.2%
O=C(/C=C/c1ccccc1)NC(=S)NNC(=O)c1cccnc1	?	4.6%	10µM*
O=c1[nH][nH]c(-c2ccccc2O)c1C(C[N+](=O)[O-])c1ccc(Cl)cc1Cl (stereo not given)	8.9%	0.7%	37.8%
CN(C)c1ccc(/C=N/n2ncc3ccccc32)cc1	7.08µM*	-11.2%	0.708µM*
O=C(O)CC12CC3CC(C1)CC(n1cncn1)(C3)C2	-5.4%[10 µM]	-1.8%	31.1%
O=NN(CCc1ccncc1)c1ccc(OCc2ccccc2)cc1	6.31µM*	-2.3%	7.08µM*
O=C(N=C1c2ccccc2CN1c1ccc(F)cc1)c1ccc(Cl)nc1	-5.0%	-2.7%	34.9%
CCCC1([C@H](O)C/C=C/[C@H]2[C@H](O)CC(=O)[C@@H]2CCCCCCC(=O)OC)CCC1	?	.	-35.7%
C=CCc1cccc(C2Nc3ccccc3C(=O)N2O)c1O (stereo not given)	?	-6.2%	7.08µM*
Cc1ccc(NCc2nnc(SCC(=O)OC3CCCCC3)o2)c(C)c1	-14.7%	6.2%	9.4%
COC(=O)C(=Cc1ccc(OCc2ccc([N+](=O)[O-])cc2)c(OC)c1)C(=O)OC	-8.8%[0.365 µM]	0.4%	15.8µM*
COc1ccc(-c2c(C)nc3c(-c4ccccn4)cnn3c2N)cc1	10µM*	.	5.01µM*
COC(=O)c1ccccc1Sc1ncnc2onc(C)c12	?	4.4%	11.2µM*
O=C1C=C(NCCc2cc(Br)c(O)c(Br)c2)C(=O)c2ncccc21	.	-6.3%[7.66 µM]	.
COc1ccc(NC(C)C(=O)N/N=C/c2cc(Br)ccc2OC)cc1 (stereo not given)	-5.4%	0.4%	0.5%
COc1ccc(-n2c(SCc3ccc([N+](=O)[O-])cc3)nnc2-c2ccc(C)cc2)cc1	4.47µM*	-0.3%	-3.2%
COc1cccc(OCC(O)CNC(=O)c2oc3ccc(C)cc3c2C)c1 (stereo not given)	-17.9%	.	?
COC(=O)/C(=C1/Oc2ccc(C(C)(C)C)cc2S1)C(F)(F)F	-14.9%	1.0%	14.2%
O=C(NNC(=S)NCc1ccco1)c1ccccc1Br	-20.1%	.	0.891µM*
COc1ccc(NC(=O)NCc2cccn2C)c(OC)c1	-4.6%	-1.2%	4.7%
SMILES	Gal4-VP16 FLuc	KinaseGlo FLuc	RORg inh
COc1ccc2c(CSc3nc4nc(C)cc(C)n4n3)cc(=O)oc2c1	2.9%	-5.3%	27.8%
O=C1CC(Sc2cccs2)C(=O)N1c1ccccc1 (stereo not given)	7.94µM*	.	4.47µM*
COc1cccc(N2CCN(C(=O)C3CCC(=O)N(C4CCCCCC4)C3)CC2)c1 (stereo not given)	0.2%	.	38.6%
CO/N=C(\C(=O)N[C@@H]1C(=O)N2C(C(=O)[O-])=C(C[n+]3cccc4c3CCC4)CS[C@H]12)c1csc(N)n1	2.0%	.	4.7%
COc1cc(C2NC(=O)NC3=C2C(=O)OC3)cc(OC)c1OC (stereo not given)	-3.5%	.	11.8%
O=C(CCC1CCCN(C(=O)Cn2cnnn2)C1)NCc1ccccc1F (stereo not given)	-3.7%	.	11.8%
O=C(COC(=O)CCCc1nc2ccccc2s1)NC(=O)NCc1ccco1	-10.9%	2.3%	-16.2%
O=C(Cc1ccc(Cl)cc1Cl)Nc1ccncc1	5.62µM*	.	?
O=C(O)COc1ccc(F)cc1Br	-10.0%	.	3.2%
COc1ccccc1C(=O)NC(=S)/C=C1/N(C)c2ccccc2C1(C)C	2.9%	-1.9%	3.5%
CC1CCN(CCCNC(=O)c2ccc3c(=O)n(Cc4ccc(Cl)cc4)c(=S)[nH]c3c2)CC1	20µM*	-1.0%	12.6µM*
COc1cc(N=c2ssnc2Cl)c(OC)cc1Cl	25.1µM*	10.8%	?
CC(=O)c1c(C)[nH]c(C(=O)OCc2ccc([N+](=O)[O-])cc2)c1C	-1.6%	.	?
O=C(O)c1ccc(S(=O)(=O)c2ccc3c(c2)C(=O)N(NC(=O)c2ccc(O)cc2)C3=O)cc1	10µM*	4.1%	6.31µM*
COc1cc([N+](=O)[O-])cc2sc(NC(=O)C3CC3)nc12	-3.4%	-4.7%	6.9%
Cc1cc(C)c(C(=O)COC(=O)c2ccc([N+](=O)[O-])o2)cc1C	-8.8%	2.8%	?
COc1ccc(-c2n(CC(=O)OC3CC(C)CCC3C(C)C)c3ccccc3[n+]2C)cc1 (stereo not given)	-12.0%	3.55µM*	-0.3%
COC(=O)CCSCC(=O)N1N=C(c2ccc(OC)cc2)CC1c1cccc(OC)c1OC (stereo not given)	-2.9%	2.0%	?
O=C1C=C(NCCN2CCOCC2)C(=O)c2cnccc21	?	-8.3%	10µM*
O=C1c2ccccc2C(=O)c2c([N+](=O)[O-])ccc(O)c21	5.8%	.	-27.7%
CC=C1COC(C(=O)NCCOCCO)(C(F)(F)F)C=C1C=C(C)C (stereo not given)	-9.8%	.	-25.2%
O=C(NCC1CCCO1)Nc1ccc(Cl)cc1 (stereo not given)	-2.2%	0.3%	5.6%
COc1c(Br)cc(Br)cc1C(=O)Nc1ccccc1N1CCCC1	-3.4%	.	-4.8%
O=[N+]([O-])c1cccc(/C=N/NC2=NS(=O)(=O)c3ccccc32)c1	1.4%	-0.6%	-6.1%
Cc1ccc(NC(=S)NC(=O)C2CC2)cc1Cl	5.01µM*	.	3.16µM*
SMILES	Gal4-VP16 FLuc	KinaseGlo FLuc	RORg inh
COc1c2c(cc3c1C(c1c(O)c4ccccc4oc1=O)N(C)CC3)OCO2 (stereo not given)	-22.9%	3.6%	0.9%
CCN(CC)C(=O)c1c(Cl)nc(C)c([N+](=O)[O-])c1C	-12.6%	2.8%	-18.8%
COc1ccc(CNC(=O)CN2C(=O)NC(C)(c3cccc(Br)c3)C2=O)cc1 (stereo not given)	4.5%	.	21.9%
CC(=O)c1cccc(NC(=O)N2CCCC2C(=O)Nc2ccc3c(c2)OCO3)c1 (stereo not given)	10.5%	0.4%	7.7%
COCCCNC(=S)N/N=C/c1ccc2c(c1)OCO2	?	.	5.62µM*
COc1cccc(NC(=O)CSc2nc3c([nH]c4ccccc43)c(=O)n2C)c1	-10.3%	-0.4%	-20.2%
COc1cc(C=O)ccc1O	3.9%	1.6%	7.6%
CCCCCCC(C)NC(=S)Nc1cc(S(=O)(=O)N(C)C)ccc1C (stereo not given)	?	4.0%	12.6µM*
O=C(NNC1=Nc2ccccc2SC1)c1cccc([N+](=O)[O-])c1	-26.4%	.	?
COc1ccc(-c2nnc(SCC(=O)NC(=O)NCc3ccco3)o2)cc1	?	0.0%	7.94µM*
COc1cccc(Nc2c(Nc3cccc(OC)c3)c(=O)c2=O)c1	-7.7%	.	8.1%
CCn1c(-c2ccc(C)cc2)n[nH]c1=S	11.2µM*	-2.6%	8.91µM*
COCCNC(=S)N/N=C/c1ccc2c(c1)OCCO2	?	-0.8%	10µM*

Compound activity as filed in PubChem BioAssay.
